# According to PMC7862700, “An all-to-all approach to the identification of sequence-specific readers for epigenetic DNA modifications on cytosine”:
# Key:
# Experiment in all cases: DAPPL (digital affinity profiling via proximity ligation, sequencing); 10 mM Tris-HCl pH 7.5, 50 mM NaCl, 1 mM DTT, 4% glycerol, room temperature, 30 min; GST-TFs on glutathione beads, 16-mer random dsDNA library, 0.1% formaldehyde crosslink after washing; high values mean tight binding
# FEV = target: T1, FEV (Homo sapiens, UniProt Q99581 1-238); settings: protein: recombinant; tags: N-terminal GST; dsDNA, one strand shown
# T1 sequence: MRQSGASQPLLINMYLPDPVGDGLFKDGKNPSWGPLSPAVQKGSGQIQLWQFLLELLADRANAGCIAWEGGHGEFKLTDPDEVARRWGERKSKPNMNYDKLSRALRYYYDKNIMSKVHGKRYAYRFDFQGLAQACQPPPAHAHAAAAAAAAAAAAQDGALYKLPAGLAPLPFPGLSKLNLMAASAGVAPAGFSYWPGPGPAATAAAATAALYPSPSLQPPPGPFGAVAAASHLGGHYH
# Procedure, shortened: (§1)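 The binding signal reported is, for every hexamer, its read frequency for a factor over its read frequency for the tag-only sample. Reads came from pools of yeast-expressed, GST-fused human transcription factors on glutathione beads, barcoded with DNA and mixed with that sample, which were incubated with 200 nmole of a random double-stranded 16-mer DNA library in Tris/NaCl/DTT/glycerol buffer at room temperature for 30 min. After washing, the pools were crosslinked with 0.1% formaldehyde, proximity-ligated with BsaI/T4 ligase for 1 h at 37 °C, PCR-amplified and sequenced on an Illumina NextSeq500.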
# ETV5 = ETV5 (Homo sapiens, UniProt P41161 1-510); settings: protein: recombinant; tags: N-terminal GST; dsDNA, one strand shown
# Procedure, shortened: as §1
# HSF1 = HSF1 (Homo sapiens, UniProt Q00613 1-529); settings: protein: recombinant; tags: N-terminal GST; chain copies: 3; dsDNA, one strand shown
# Procedure, shortened: as §1
# SPIC = target: T2, SPIC (Homo sapiens, UniProt Q8N5J4 1-248); settings: protein: recombinant; tags: N-terminal GST; dsDNA, one strand shown
# T2 sequence: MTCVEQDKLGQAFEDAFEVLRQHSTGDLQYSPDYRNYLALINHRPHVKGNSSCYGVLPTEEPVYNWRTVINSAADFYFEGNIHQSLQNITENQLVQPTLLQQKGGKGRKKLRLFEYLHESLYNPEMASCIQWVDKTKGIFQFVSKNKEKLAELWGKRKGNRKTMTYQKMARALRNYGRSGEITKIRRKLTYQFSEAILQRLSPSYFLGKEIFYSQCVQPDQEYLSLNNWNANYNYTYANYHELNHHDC
# Procedure, shortened: as §1
# ELF4 = ELF4 (Homo sapiens, UniProt Q99607 1-663); settings: protein: recombinant; tags: N-terminal GST; dsDNA, one strand shown
# Procedure, shortened: as §1
# ELK4 = target: T3, ELK4 (Homo sapiens, UniProt P28324-2 1-405); settings: protein: recombinant; tags: N-terminal GST; dsDNA, one strand shown
# T3 sequence: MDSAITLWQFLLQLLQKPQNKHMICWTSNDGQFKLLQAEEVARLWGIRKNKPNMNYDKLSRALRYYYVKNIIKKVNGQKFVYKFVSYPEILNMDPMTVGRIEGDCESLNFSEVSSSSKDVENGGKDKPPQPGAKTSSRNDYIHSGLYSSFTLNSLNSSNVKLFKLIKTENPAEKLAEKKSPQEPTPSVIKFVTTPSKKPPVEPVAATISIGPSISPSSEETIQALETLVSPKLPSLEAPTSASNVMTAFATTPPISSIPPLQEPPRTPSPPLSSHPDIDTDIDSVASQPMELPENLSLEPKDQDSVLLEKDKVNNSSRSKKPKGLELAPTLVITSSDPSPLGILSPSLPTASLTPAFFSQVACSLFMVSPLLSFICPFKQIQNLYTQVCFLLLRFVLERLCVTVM
# Procedure, shortened: as §1
# ETV2 = target: T4, ETV2 (Homo sapiens, UniProt O00321 1-342); settings: protein: recombinant; tags: N-terminal GST; dsDNA, one strand shown
# T4 sequence: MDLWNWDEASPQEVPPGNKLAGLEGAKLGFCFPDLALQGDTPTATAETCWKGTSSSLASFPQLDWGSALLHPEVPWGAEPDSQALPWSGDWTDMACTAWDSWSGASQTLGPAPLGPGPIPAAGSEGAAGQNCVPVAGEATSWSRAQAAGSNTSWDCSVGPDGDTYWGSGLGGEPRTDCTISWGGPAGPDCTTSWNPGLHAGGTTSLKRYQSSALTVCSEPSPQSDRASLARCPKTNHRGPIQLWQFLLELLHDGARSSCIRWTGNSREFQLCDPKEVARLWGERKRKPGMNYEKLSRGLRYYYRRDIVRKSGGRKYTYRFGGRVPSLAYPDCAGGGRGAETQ
# Procedure, shortened: as §1
# ELF3 = target: T5, ELF3 (Homo sapiens, UniProt P78545 1-371); settings: protein: recombinant; tags: N-terminal GST; dsDNA, one strand shown
# T5 sequence: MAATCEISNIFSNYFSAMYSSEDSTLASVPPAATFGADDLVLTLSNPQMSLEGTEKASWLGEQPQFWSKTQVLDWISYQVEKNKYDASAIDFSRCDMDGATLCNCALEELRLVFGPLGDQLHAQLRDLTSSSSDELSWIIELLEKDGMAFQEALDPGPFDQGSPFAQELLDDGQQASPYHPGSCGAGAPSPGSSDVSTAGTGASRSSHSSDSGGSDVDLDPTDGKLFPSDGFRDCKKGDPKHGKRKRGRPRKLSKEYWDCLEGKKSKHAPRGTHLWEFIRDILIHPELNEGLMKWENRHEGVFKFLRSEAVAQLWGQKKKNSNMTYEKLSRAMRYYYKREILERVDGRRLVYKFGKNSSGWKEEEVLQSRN
# Procedure, shortened: as §1
# CRX = CRX (Homo sapiens, UniProt O43186 1-299); settings: protein: recombinant; tags: N-terminal GST; dsDNA, one strand shown
# Procedure, shortened: as §1
# Chain of ETV5 (P41161 whole entry): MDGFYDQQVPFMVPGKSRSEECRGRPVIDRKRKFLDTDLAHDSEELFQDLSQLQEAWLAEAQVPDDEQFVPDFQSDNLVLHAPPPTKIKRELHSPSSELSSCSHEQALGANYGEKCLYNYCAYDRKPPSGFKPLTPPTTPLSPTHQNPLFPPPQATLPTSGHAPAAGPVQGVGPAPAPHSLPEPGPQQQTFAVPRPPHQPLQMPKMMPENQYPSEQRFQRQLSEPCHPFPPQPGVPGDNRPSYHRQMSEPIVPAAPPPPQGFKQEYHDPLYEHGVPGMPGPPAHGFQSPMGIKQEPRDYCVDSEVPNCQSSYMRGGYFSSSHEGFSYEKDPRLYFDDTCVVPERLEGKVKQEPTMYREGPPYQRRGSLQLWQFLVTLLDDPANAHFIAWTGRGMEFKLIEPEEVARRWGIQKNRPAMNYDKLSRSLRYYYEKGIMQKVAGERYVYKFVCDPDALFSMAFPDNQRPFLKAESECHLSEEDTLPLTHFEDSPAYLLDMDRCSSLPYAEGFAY
# Chain of HSF1 (Q00613 whole entry): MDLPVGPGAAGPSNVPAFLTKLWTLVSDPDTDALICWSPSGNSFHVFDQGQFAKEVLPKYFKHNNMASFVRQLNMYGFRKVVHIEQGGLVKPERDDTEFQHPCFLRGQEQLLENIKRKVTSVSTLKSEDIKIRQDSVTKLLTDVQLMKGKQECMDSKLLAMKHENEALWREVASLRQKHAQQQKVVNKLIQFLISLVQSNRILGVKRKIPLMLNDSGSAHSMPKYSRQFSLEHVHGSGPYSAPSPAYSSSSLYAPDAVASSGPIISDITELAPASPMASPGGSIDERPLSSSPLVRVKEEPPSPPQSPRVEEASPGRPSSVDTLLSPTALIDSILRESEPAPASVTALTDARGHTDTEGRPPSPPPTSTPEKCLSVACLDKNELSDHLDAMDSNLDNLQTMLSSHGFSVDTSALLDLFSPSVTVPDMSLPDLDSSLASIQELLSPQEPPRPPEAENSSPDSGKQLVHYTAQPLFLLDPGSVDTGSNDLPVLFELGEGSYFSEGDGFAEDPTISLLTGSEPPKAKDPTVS
# Chain of ELF4 (Q99607 whole entry): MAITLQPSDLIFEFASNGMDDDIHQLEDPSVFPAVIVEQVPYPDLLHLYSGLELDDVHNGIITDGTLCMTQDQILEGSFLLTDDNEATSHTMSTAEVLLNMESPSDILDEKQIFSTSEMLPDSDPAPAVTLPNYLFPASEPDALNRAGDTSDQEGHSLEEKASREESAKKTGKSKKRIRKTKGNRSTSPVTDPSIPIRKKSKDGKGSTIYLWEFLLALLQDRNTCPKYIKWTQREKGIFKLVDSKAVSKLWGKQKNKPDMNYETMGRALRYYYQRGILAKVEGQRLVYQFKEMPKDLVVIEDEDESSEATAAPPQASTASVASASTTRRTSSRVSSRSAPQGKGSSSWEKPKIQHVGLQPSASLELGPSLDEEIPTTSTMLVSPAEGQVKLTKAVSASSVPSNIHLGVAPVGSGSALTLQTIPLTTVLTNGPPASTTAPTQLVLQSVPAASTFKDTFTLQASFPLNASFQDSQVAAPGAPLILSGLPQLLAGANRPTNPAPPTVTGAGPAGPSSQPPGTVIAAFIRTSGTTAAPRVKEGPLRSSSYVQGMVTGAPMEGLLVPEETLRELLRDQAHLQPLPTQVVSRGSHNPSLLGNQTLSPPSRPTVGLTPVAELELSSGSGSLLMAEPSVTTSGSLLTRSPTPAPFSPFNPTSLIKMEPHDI
# Chain of CRX (O43186 whole entry): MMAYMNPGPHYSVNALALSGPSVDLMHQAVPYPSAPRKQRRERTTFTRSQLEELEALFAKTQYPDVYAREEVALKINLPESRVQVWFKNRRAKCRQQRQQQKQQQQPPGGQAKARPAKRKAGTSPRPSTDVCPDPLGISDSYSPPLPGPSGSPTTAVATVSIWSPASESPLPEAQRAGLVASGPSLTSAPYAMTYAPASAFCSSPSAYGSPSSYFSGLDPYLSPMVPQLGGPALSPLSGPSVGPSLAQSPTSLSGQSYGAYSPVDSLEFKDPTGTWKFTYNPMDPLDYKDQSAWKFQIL
sequence,measurement,setting,value
TATTTA,binding signal,FEV,"1.4 fold enrichment (6-mer frequency, TF over GST control)"
same,binding signal,ETV5,"1.47 fold enrichment (6-mer frequency, TF over GST control)"
same,binding signal,HSF1,"1.75 fold enrichment (6-mer frequency, TF over GST control)"
same,binding signal,SPIC,"1.69 fold enrichment (6-mer frequency, TF over GST control)"
same,binding signal,ELF4,"1.45 fold enrichment (6-mer frequency, TF over GST control)"
same,binding signal,ELK4,"1.66 fold enrichment (6-mer frequency, TF over GST control)"
same,binding signal,ETV2,"1.43 fold enrichment (6-mer frequency, TF over GST control)"
same,binding signal,ELF3,"1.57 fold enrichment (6-mer frequency, TF over GST control)"
same,binding signal,CRX,"2.47 fold enrichment (6-mer frequency, TF over GST control)"
